# A selection: hits, their analogues and other compounds. The true share with any hit is near 11%.
# Coupling enz: qHTS Assay for Inhibitors of Fructose-1,6-bisphosphate Aldolase from Giardia Lamblia: Coupling assay counterscreen; activity change, negative = inhibition, % at 58.2 µM, hits read low; coupling enzyme system counterscreen, AmpLite Red fluorescence; AID 2472, 2010; 290,000 tested, 0.67% active; in the data active = activity change below about -30%
#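 Counterscreen lacking aldolase: glyceraldehyde-3-phosphate coupling-enzyme reagent preincubated 10 min at RT with compound (at 57.5 uM final), then substrate/coupling system with AmpLite Red added; fluorescence read at 525/598 nm after 20 min RT.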
# G9a block: qHTS Assay for Inhibitors of Histone Lysine Methyltransferase G9a. Histone-lysine N-methyltransferase EHMT2 (Homo sapiens), Q96KQ7. G9a H3K9 monomethylation, AlphaScreen, 2 h. Potency, µM (doses to about 102 µM), hits mostly inhibitors. 350,000 tested, 8.8% active. AID 504332, 2011; also: nearly all actives have a fitted effect of over 75% in size
# Target sequence (Q96KQ7 913-1193 limits assumed): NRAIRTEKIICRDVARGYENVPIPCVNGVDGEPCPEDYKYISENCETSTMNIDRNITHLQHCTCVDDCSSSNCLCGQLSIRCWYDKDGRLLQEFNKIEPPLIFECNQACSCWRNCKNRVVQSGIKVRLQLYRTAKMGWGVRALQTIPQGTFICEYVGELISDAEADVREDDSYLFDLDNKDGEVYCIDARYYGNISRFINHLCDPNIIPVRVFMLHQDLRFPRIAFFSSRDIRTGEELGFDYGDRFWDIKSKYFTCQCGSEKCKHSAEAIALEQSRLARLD
#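 Methyltransferase reactions run at room temperature for 2 h (20 nM enzyme, 500 nM biotin-H3K9 peptide, 20 uM SAM) after a 15 min compound preincubation; product detected by AlphaScreen beads and anti-H3K9me1 antibody.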
# Tau FP inhib: qHTS for Inhibitors of Tau Fibril Formation, Fluorescence Polarization; K18 P301L tau heparin fibrillization, Alexa594 FP, 6 h; Potency, µM (top dose mostly 57.7 µM), hits mostly inhibitors; 280,000 tested, 0.39% active; also: nearly all actives have a fitted effect of over 55% in size
# Target sequence (P10636 561-689 P618L limits assumed): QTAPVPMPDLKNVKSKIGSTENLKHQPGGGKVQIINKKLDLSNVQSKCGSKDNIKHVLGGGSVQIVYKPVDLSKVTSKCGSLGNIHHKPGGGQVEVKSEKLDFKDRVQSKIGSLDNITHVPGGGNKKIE
#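 Read-out: fluorescence polarization of Alexa 594-labeled tau (0.24 uM), 555 nm excitation, 632 nm emission. Mixtures held 15 uM unlabeled K18 P301L, compound and 20 uM heparin, pH 7 acetate buffer, incubated 6 hr at 37 C.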
# Tau ThT inhib: qHTS for Inhibitors of Tau Fibril Formation, Thioflavin T Binding | Microtubule-associated protein tau (Homo sapiens), P10636 | recombinant tau K18 P301L, heparin-induced fibrillization, ThT fluorescence | Potency, µM (series often up to 57.4 µM), actives largely listed as inhibitors | 270,000 tested, 2.1% active; also: nearly all actives have a fitted effect of over 55% in size
#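 Heparin-induced (20 uM) aggregation of recombinant human K18 P301L tau, 15 uM unlabeled with 0.24 uM labeled, pH 7 acetate buffer, 6 hr at 37 C with compound. Fibrils quantified by 30 uM ThT fluorescence after 1 hr ambient incubation.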
# Sfp inh: qHTS Assay for Inhibitors of Bacillus subtilis Sfp phosphopantetheinyl transferase (PPTase); Biochemical Sfp PPTase activity, qHTS; 4'-phosphopantetheinyl transferase ffp (Bacillus subtilis), Q9F4F7; 310,000 tested, 3.5% active; Potency, µM, actives largely listed as inhibitors; AID 1490, 2009;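 also: the enzyme is Sfp with the accession as filed and its product quenches rhodamine fluorescence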
#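 After 15 min at room temperature with compound, 15 nM Sfp received 5 uM rhodamine-CoA plus 12.5 uM BHQ-2-ybbR (50 mM Hepes pH 7.6, 10 mM MgCl2). Rate came from the fluorescence difference over 30 min, ex 525/em 598 nm.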
# Tau fluor counter: Counterscreen qHTS for Inhibitors of Tau Fibril Formation, Fluorescence Polarization; 280,000 tested, 0.93% active; Potency, µM (top dose mostly 57.7 µM); tau K18 P301L (four-repeat tau fragment) Alexa594 fluorescence, heparin fibrillization; AID 1463, 2008; also: nearly all actives have a fitted effect of over 55% in size
#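 Human K18 P301L tau (15 uM unlabeled plus 0.24 uM Alexa 594-labeled, final) in 100 mM sodium acetate pH 7 was mixed with compound and 20 uM heparin and incubated 6 hr at 37 C.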
# Numbers stand for hits; - = inactive; ? = inconclusive; . = no result shown; [ ] = another dose, or the depositor's remark. Unless noted, calls follow the shape of the dose curve; as a rule, active = well fitted curve in the direction sought with a large enough effect; inconclusive = small, poorly fitted or top-dose-only effect, or another doubt; inactive = no such curve, though single readings can be large; an effect the other way counts as inactive or inconclusive.
SMILES,Coupling enz,G9a block,Tau FP inhib,Tau ThT inhib,Sfp inh,Tau fluor counter
CCc1ccccc1-n1cnc2cc(C(=O)NC3CCCCCC3)ccc21,.,-,-,-,.,-
CCOC(=O)c1c(NC(=O)c2cc(C)on2)sc(C)c1C,.,3.16µM,?,?,.,-
CCCc1nccn1S(=O)(=O)c1cc(Br)ccc1OC,.,-,-,-,.,-
C=C(C)C(=O)Nc1cccc(C2=NOC3(C2)C[C@H](C(N)=O)N(C(=O)c2ccccc2C(=O)c2ccccc2)C3)c1 (some centres undefined),-,?,-,-,-,-
O=c1c2nncn2ccn1-c1ccc(F)c(F)c1,.,-,-,-,.,-
O=C(CCCN1C(=O)/C(=C\c2ccccc2)SC1=S)Nc1ccc(O)cc1C(=O)O,.,.,.,.,-,.
C/C=C/C(=O)[C@@H](C)[C@@H](/C=C/C[Si](C)(C)C)c1ccccc1,-,.,.,.,-,.
O=C1CC(C(=O)O)S/C(=N\NC(=O)c2ccc(F)cc2)N1 (centres undefined),-,1.4µM,-,-,?,-
CCOc1ccc2oc(C(=O)Nc3cc(C)ccn3)c(C)c2c1,.,-,.,.,.,.
COc1ccccc1NC1CCCCC1NS(=O)(=O)c1ccc(C)cc1 (centres undefined),-,.,.,.,-,.
Cn1c(-c2nc(-c3ccccc3)cs2)nc2ccccc21,-,.,-,-,44.7µM,-
O=C(CNC1CCCCCC1)Nc1ccccc1N1CCOCC1,-,8.9µM,-,-,-,-
COc1ccc2oc(=O)c(/C(C)=N/Nc3nc(-c4cc(C)ccc4C)cs3)cc2c1,-,?,-,?,-,-
Cc1cccn2c(=O)c(/C=C(\C#N)c3nc4ccccc4n3C)c(Oc3ccc(Br)cc3)nc12,.,-,-,?,.,-
O=C(Cn1cccc1C(=O)c1ccccc1)NCc1ccc(F)cc1,-,-,-,-,-,-
NC(N)=N/N=C/c1ccc(Cl)c(Cl)c1,-,-,-,.,-,-
CC(=O)Nc1ccc(S(=O)(=O)N2CCC(N3CCCC3)CC2)cc1,.,50µM,.,.,-,.
CC(C)CC1CC(C)(c2csc(NNC(=O)c3ccccc3)n2)OC1=O (centres undefined),-,45µM,-,-,-,-
CC1(C)CCN2CCC(C)(C)c3c(O)ccc1c32,-30,10µM,.,.,20µM,.
COc1ccc2nc(N=NC3=C(O)CC(C)(C)CC3=O)sc2c1,-,?,-,16µM,?,-
COc1ccc(OC2C(O)COC2/C=C/C#Cc2ccc(F)cc2F)cc1 (centres undefined),-,.,-[11.6 µM],-[11.5 µM],-,-[11.6 µM]
CC(=O)/C(=N\Nc1ccccc1)Sc1nncn1C,-,4µM,-,-,20µM,-
O=C(CN1CCN(S(=O)(=O)c2ccc(F)cc2)CC1)c1ccc(O)c(O)c1,-,20µM,?,?,18µM,?
C/C(=N\Nc1ccc(C(=O)O)cc1)c1ccc2c(c1)Nc1ccccc1S2,-,11µM,-,3.5µM,-,13µM[quencher]
CC(C)OCC(O)CCc1n[nH]c(=S)n1-c1ccccc1 (centres undefined),-,3.55µM,-,-,79.4µM,-
SMILES,Coupling enz,G9a block,Tau FP inhib,Tau ThT inhib,Sfp inh,Tau fluor counter
CCn1c(C)c(C(C)=O)c(N2CCCCC2)nc1=S,-,45µM,-,-,-,-
CC(=O)NN1C(=O)/C(=C\c2ccc(C)cc2)SC1=S,-,-,-,?,-,-
CNC(=S)N(CCc1c(C)[nH]c2ccc(C)cc12)Cc1cc(OC)c(OC)c(OC)c1,-,50µM,-,?,-,?
COC(=O)CCC(=O)OC1(C)C(=O)C2=CN(Cc3ccc(OC)cc3)C(c3ccc(OC)cc3)=CC2=C(Br)C1=O (centres undefined),-,.,-[11.6 µM],-[11.5 µM],-,-[11.6 µM]
Cc1cc(C)c(S(=O)(=O)Nc2nnc(C3CCCCC3)s2)c(C)c1,-,70.8µM,.,.,-,.
COc1ccc(CNC(=O)C(C)OC(=O)CCN2C(=O)C3CC=CCC3C2=O)cc1 (centres undefined),.,-,.,.,.,.
Cc1ccc(N(CC(=O)N/N=C/c2cccc(Br)c2)S(C)(=O)=O)cc1,-31,-,?,-,-,-
Cn1c(-c2ccc3c(c2)OCO3)cnc1NCc1cccc(O)c1,-,22µM,-,?,-,-
CC(=O)c1cc(-c2ccc(F)cc2)n(CCC(=O)NCc2ccccc2C)c1C,.,-,-,-,.,-
Cn1c(=O)oc2cc(S(=O)(=O)CCC(=O)N3CCN(c4cccc(Cl)c4)CC3)ccc21,.,-,-,-,.,-
CCOC(=O)C1CCN(Cc2cccc(Oc3ccc(Cl)cc3)c2)CC1,-,?,.,.,-,.
Cc1ccc(NC(=O)Nc2ccc3c(c2)nc(C)n3C)cc1C,-,-,-,?,-,-
COc1ccc(NC(=S)N(CCCN2CCC(C)CC2)Cc2cccs2)cc1Cl,-,?,-,-,31.6µM,-
Cn1c(=O)c2c(ncn2CCOc2cccc(Br)c2)n(C)c1=O,-,-,.,.,-,.
CCOC(=O)/C=C1\CN(Cc2cc(OC)c(OC)c(OC)c2)S(=O)(=O)c2ccccc21,-,?,.,.,-,.
CN(C)c1ccc(/C=N/N2CCN(c3ccccn3)CC2)cc1,-,13µM,-,1.8µM,-,-
CCc1ccc(/C=C2/C(=O)N(C)C(=S)N2CC(=O)OC)s1,-,35.5µM,-,-,-,-
CCOc1ccc2nc(/N=C/c3c(C)[nH]n(-c4ccccc4)c3=O)sc2c1,-,25.1µM,?,14.1µM,10µM,?
CCOC(=O)CCc1c(C)c2ccc(O)cc2oc1=O,-39.2,-,-,-,-,-
CC(=C\c1ccccc1)/C=C1/SC(=S)N(CCC(=O)Nc2ccccn2)C1=O,-,40µM,-,?,-,-
O=C(/C=C/c1ccco1)N1CCN(c2ccc(F)cc2)CC1,-,?,-,.,18µM,?
CCCN(CCC)C1=CC(=[N+]2CCCC2)CC(C)(C)C1,-,1.8µM,-,-,-,-
Cc1oc(-c2ccc3ccccc3c2)nc1CN(C)C(C)c1ccncn1 (centres undefined),-,?,-,-,22µM,-[2.34 µM]
COc1ccc(-c2c(C)c3ccc(O)c(CN4CCOCC4)c3oc2=O)cc1OC,.,-,-,?,.,-
COc1ccc(-c2ccc3c(n2)CCCN3C[C@H](O)CN2CCCc3nc(-c4ccc(Br)cc4)ccc32)cc1,-,.,-[11.6 µM],?,-,-[11.6 µM]
Cc1ccc2cc(CN(CCN3CCOCC3)Cc3nnnn3Cc3ccco3)c(=O)[nH]c2c1C,-,56µM,-,-,-,-

# Screening results from PubChem.
